As usually defined, the inhibition is the drop in the measured response relative to a control, in per cent.

Screen size: about 340,000 compounds; about 1,000 (0.29%) were called active. Cut-off read from the data, not from the text of the source: inconclusive = inhibition above about 27% without an active follow-up result; inactive = below that. Only a sample is shown. Results with a measured potency or affinity are listed apart.

The test in a line: H1N1 influenza NS1A inhibitors, functional cell based assay (AID 504329). The note with it: percent inhibition, at 12.5 µM, hits give high values.
Consider `COc1cccc(CNC(=O)COC(=O)C23CC4CC(CC(Cl)(C4)C2)C3)c1`, for which the inhibition is -9.8% (inactive).

On to `O=C(CN(Cc1ccccc1Cl)C(=O)c1ccc(CN2CCOCC2)o1)NCc1ccccc1`, for which the inhibition is 1.95% (inactive).

Take `O=c1c2ccccc2nc(SCCN2CCCCC2)n1CCc1ccccc1`: the inhibition is 6.75% (inactive).

On to `CC/C(C)=N/N1C(=O)c2ccccc2NC1(C)CC` (configuration not stated), for which the inhibition is 5.09% (inactive).

Regarding `O=C(CCc1c[nH]c2ccccc12)NCC1CCCO1` (configuration not stated), the inhibition was -2.9% (inactive).

`O=C(Cn1c(-c2ccccc2)noc1=O)Nc1ccc(S(=O)(=O)N2CCOCC2)cc1`: the inhibition was 2.21% (inactive).

For `O=C(N/N=C/c1ccccc1Cl)c1ccncc1`, the inhibition is 2.1% (inactive).

In the case of `O=C(CNC(=O)c1ccncc1)N/N=C/c1ccc(O)cc1O`, the inhibition is 9.53% (inactive).

On to `Cc1nonc1C(=O)N/N=C/c1cccc(O)c1`, for which the inhibition was -4.77% (inactive).

Regarding `COc1cccc(/C=N/NC(=O)CNC(=O)c2ccncc2)c1O`, the inhibition was 10.4% (inactive).

Take `Cc1nonc1C(=O)N/N=C/c1ccc(O)c(O)c1`: the inhibition was -5.97% (inactive).

`O=C(N/N=C/c1ccccc1C(=O)O)c1ccncc1`: the inhibition was -0.84% (inactive).

For the molecule `O=C(N/N=C/c1ccc(O)cc1)c1ccncc1`, the inhibition is -6.99% (inactive).

For `COc1ccccc1C=NNC(=O)c1ccncc1`, the inhibition is -14.4% (inactive).

Take `CC(NC(=O)COC(=O)/C=C/c1ccco1)c1ccccc1` (configuration not stated): the inhibition is -3.74% (inactive).

For `CCOC(=O)c1ccccc1NC(=O)CSc1nc(N)cc(=O)[nH]1`, the inhibition was -7.55% (inactive).

Consider `CN(C)C(=O)c1ccc(NC(=O)COc2cccc(Oc3ccccc3)c2)cc1`, for which the inhibition is -4.79% (inactive).

Consider `CC(C)CCC(C(=O)O)C(C)CC(=O)NC1CCCCC1` (configuration not stated), for which the inhibition was 4.04% (inactive).

Take `CCC(C)[C@H](NC(=O)N1CC(=O)Nc2ccccc21)C(=O)N1CCC(C(=O)O)CC1` (some centres not stated): the inhibition was 1.95% (inactive).

In the case of `Cc1cccc(N(C(=O)CNC(=O)c2ccco2)C(C(=O)NC2CCCC2)c2ccncc2)c1C` (configuration not stated), the inhibition was 6.68% (inactive).

As for `CCCn1cc(CN2CCC(n3nccc3NC(=O)CCOc3ccccc3)CC2)c(C)n1`, the inhibition is 3.28% (inactive).

With `CN1CCN(c2ccc(S(=O)(=O)N3CCCCC3)cn2)CC1`, the inhibition is -0.41% (inactive).

For the molecule `O=C(COC(=O)c1cc([N+](=O)[O-])ccc1N1CCOCC1)Nc1ccc(Cl)cc1`, the inhibition was -5.7% (inactive).

`Cc1cccc(C)c1C(=O)N[C@@H](Cc1ccccc1)C(=O)O`: the inhibition was 2.25% (inactive).

Consider `O=C(N/N=C/c1ccccc1O)NC12CC3CC(CC(C3)C1)C2`, for which the inhibition was -3.3% (inactive).

For the molecule `O=C(NN=Cc1ccccc1O)C1CC1`, the inhibition was -17.2% (inactive).

As for `O=c1[nH]c2cc(Cl)c(Cl)cc2o1`, the inhibition was -8.2% (inactive).

Turning to `O=C(COC(=O)C1(c2ccccc2)CC1)NNC(=O)c1ccccc1F`, the inhibition was -15.8% (inactive).

Turning to `Cc1c(N=Nc2ccc(O)cc2)c(=O)n(-c2ccccc2)n1C`, the inhibition is -3.89% (inactive).

On to `CC1(C)CC(=O)C(N=Nc2ccc(-c3ccccc3)cc2)=C(O)C1`, for which the inhibition is 10.2% (inactive).

Regarding `CC1(C)CC(=O)C(N=Nc2c(Cl)cc(Cl)cc2Cl)=C(O)C1`, the inhibition was 9.91% (inactive).

Regarding `Cc1c(N=Nc2c(O)n(C)c(=O)n(C)c2=O)c(=O)n(-c2ccccc2)n1C`, the inhibition is 3.65% (inactive).

Regarding `Cc1cc(NC(=O)CC(C)C)c(=O)n(Cc2c(F)cccc2Cl)c1`, the inhibition is -1.36% (inactive).

For the molecule `Cc1ccc(S(=O)(=O)N2CCN(C(=O)CC3CCCC3)CC2)cc1`, the inhibition is 2.13% (inactive).

In the case of `Cc1cc(C)c2nc(SCC(=O)NNC(=O)c3ccco3)c(C)cc2c1`, the inhibition is -0.91% (inactive).

Turning to `Cc1ccc(S(=O)(=O)N2CCCCC2)cc1C(=O)N1CCCCCC1`, the inhibition is -15.6% (inactive).

With `CCOC(=O)C1CCN(C2CCN(C(=O)c3oc4c(F)cccc4c3C)CC2)CC1`, the inhibition is -2% (inactive).

Regarding `Cc1ccc(S(=O)(=O)N(CCC(=O)NCc2ccccc2F)c2ccccc2)cc1`, the inhibition was -14.3% (inactive).

On to `CC(=O)c1ccc(NC(=O)Nc2ccc(Br)cc2C)cc1`, for which the inhibition is 1.12% (inactive).

With `C=C(C)COc1ccc(-c2[nH]ncc2Oc2ccccc2OC)c(O)c1`, the inhibition was -3.04% (inactive).

For the molecule `O=[N+]([O-])c1ccccc1/C=C/C=N/N1CCCCC1`, the inhibition was 4.44% (inactive).

Take `O=[N+]([O-])c1ccccc1/C=N\N1CCN(c2ccccc2)CC1`: the inhibition is 17% (inactive).

On to `O=C1c2ccccc2-c2c1cccc2C(=O)N1CCCCCC1`, for which the inhibition was -0.29% (inactive).

With `O=C1c2ccccc2C(=O)c2c1ccc(C(=O)N1CCCCC1)c2NCCO`, the inhibition is 21.2% (inactive).

`CCN(CCN(C)C)C(=O)c1ccc2c(c1NCCO)C(=O)c1ccccc1C2=O`: the inhibition was 12.9% (inactive).

As for `CC1CCCN(C(=O)CN2C(=O)c3ccccc3C2=O)C1` (configuration not stated), the inhibition was -0.8% (inactive).

Turning to `O=C(O)c1ccc2c(c1Nc1ccccc1)C(=O)c1ccccc1C2=O`, the inhibition was 16.9% (inactive).

For the molecule `CC1CC(C)CN(C(=O)c2cccc3c2-c2ccccc2C3=O)C1` (configuration not stated), the inhibition is -15% (inactive).

On to `CCNc1c(C(=O)O)ccc2c1C(=O)c1ccccc1C2=O`, for which the inhibition was 10.3% (inactive).

For `O=C1c2ccccc2-c2c1cccc2C(=O)N1CCCCC1`, the inhibition was -10.6% (inactive).

As for `CCOC(=O)c1sc(C)c2c(=O)n(CCCN3CCOCC3)cnc12`, the inhibition is -0.01% (inactive).

Consider `Cc1cc(C(=O)NCc2cccnc2)n(-c2ccccc2)n1`, for which the inhibition was 24.2% (inactive).

`CC(C)(C)OC(=O)N[C@H](C(=O)OC(C)(C)C)c1ccc(C(F)(F)F)cc1`: the inhibition was 8.11% (inactive).

In the case of `COC(=O)CNC(=O)Cn1c(=O)n(Cc2ccc(F)cc2)c(=O)c2sccc21`, the inhibition was 0.76% (inactive).

With `COc1ccc(CCC(=O)NCCS(=O)(=O)N2CCN(c3ccc(OC)cc3)CC2)cc1`, the inhibition is 1.44% (inactive).

As to `COC(=O)c1sc2ncccc2c1OCc1cccc(Cl)c1`, the inhibition was 1.6% (inactive).

Turning to `Cc1cc(C)cc(OCC(=O)Nc2nonc2NC(=O)COc2cc(C)cc(C)c2)c1`, the inhibition is -4.28% (inactive).

On to `Nn1c(SC/C=C/c2ccccc2)nnc1-c1ccncc1`, for which the inhibition was -1.07% (inactive).

Take `Nn1c(SC/C=C/c2ccccc2)nnc1-c1cccnc1`: the inhibition was -6.35% (inactive).

Take `CN(c1ncc(C(F)(F)F)cc1Cl)N1C(=O)c2cccc(N)c2C1=O`: the inhibition was -4.28% (inactive).

`COc1ccccc1N1CCN(C(=O)c2sc3ncn(CC(=O)N4CCC(C)CC4)c(=O)c3c2C)CC1`: the inhibition is 6.39% (inactive).

Turning to `CN(Cc1nc(CC2CC2)no1)CC12CC3CC(CC(C3)C1)C2`, the inhibition was -6.9% (inactive).

Take `O=C(c1ccc(O)cc1)c1ccc(C(=O)c2ccc(O)cc2)cc1`: the inhibition was -19.1% (inactive).

For the molecule `O=C(c1ccc(O)cc1)c1ccc(Cl)cc1`, the inhibition was -10.1% (inactive).

In the case of `CCOCCCNC(=O)C1c2ccccc2C(=O)N2CCc3ccccc3C12` (configuration not stated), the inhibition was 24.7% (inactive).

For `COc1ccc(Nc2cccccc2=O)cc1`, the inhibition is -2.41% (inactive).

Regarding `CC(=O)Nc1ccc(Nc2ccccc2)cc1`, the inhibition is -4.36% (inactive).

In the case of `COc1ccccc1Nc1ccc(N)cc1`, the inhibition was 10.9% (inactive).

`CC(C)Nc1ccccc1`: the inhibition is -4.73% (inactive).

Regarding `Nc1ccccc1Nc1ccccc1`, the inhibition was 18.3% (inactive).

Consider `Cc1ccc(Nc2cccccc2=O)cc1`, for which the inhibition is -5.45% (inactive).

`Cc1ccc(Nc2ccccc2)cc1`: the inhibition was 9.38% (inactive).

Take `COc1ccc(Nc2cccc3ccccc23)cc1`: the inhibition was -1.24% (inactive).

In the case of `CC(CN1CCN(C)CC1)OC(=O)c1cccc(F)c1` (configuration not stated), the inhibition is -2.72% (inactive).

As for `COc1cc(OC)c(CN2CCC(Cc3ccccc3)CC2)cc1Br`, the inhibition is -20.9% (inactive).

Consider `COc1ccc(NC(=O)CSc2nc3[nH]ncc3c(=O)[nH]2)cc1OC`, for which the inhibition is -0.08% (inactive).

For `COc1cccc(CNc2nc3nc(C)c(Cl)c(C)n3n2)c1`, the inhibition is 0.89% (inactive).

In the case of `CCc1nnc(NC(=O)COC(=O)c2cc(OC)cc(OC)c2)s1`, the inhibition was 1.22% (inactive).

Regarding `CCc1ccc(NC(=O)C2CCN(c3ncnc4c3nc3n4CCCCC3)CC2)cc1`, the inhibition was -5.69% (inactive).

For `CCOc1ccc2oc(C(=O)N(Cc3nnc(-c4ccccc4Cl)o3)C3CC3)c(C)c2c1`, the inhibition is -5.39% (inactive).

For the molecule `CC(C)c1ccc(CNC(=O)CSCC(=O)Nc2ccc3ccccc3c2)cc1`, the inhibition was 1.48% (inactive).

As to `CCc1nn(CC(=O)NC2CCN(Cc3ccccc3)CC2)c(=O)c2cc3cc(F)ccc3n12`, the inhibition was 0.23% (inactive).

As for `Cc1cc(C)c(NC(=O)CS(=O)CC(=O)Nc2ccc(-n3cnnn3)c(C)c2)c(C)c1` (configuration not stated), the inhibition was -3.45% (inactive).

`C/C(=C/c1ccccc1)C(=O)N1CCN(c2ccc(F)cc2)CC1`: the inhibition is -28.5% (inactive).

`c1ccc(Nc2ccc(Nc3ccccc3)cc2)cc1`: the inhibition is 26.8% (inactive).

As to `c1ccc(Nc2ccccc2)cc1`, the inhibition is -1.53% (inactive).

As for `CC(C)c1nc(SCC(=O)N2CCCCCC2)c2c(=O)n(C)c(=O)n(C)c2n1`, the inhibition is -2.22% (inactive).

Consider `COc1ccccc1C(CCNCc1ccccc1)c1ccc(OC(C)C)cc1` (configuration not stated), for which the inhibition was 11.1% (inactive).

`COc1ccc(CNCCC(c2ccc(OC(C)C)cc2)C(C)C)cc1OC` (configuration not stated): the inhibition is 5.92% (inactive).

For the molecule `COc1ccc(C(CCNCc2ccc(N(C)C)cc2)c2ccccc2)cc1` (configuration not stated), the inhibition is 25.2% (inactive).

With `COc1ccc(CNCCC(c2ccc(OC(C)C)cc2)c2ccccc2OC)cc1` (configuration not stated), the inhibition is 13.4% (inactive).

As to `COc1ccc(C(CCNCc2ccc(OC(C)C)cc2)c2ccccc2OC)cc1` (configuration not stated), the inhibition was 3.25% (inactive).

On to `COc1ccc(CNCCC(c2ccc(OC)cc2)c2ccccc2OC)cc1` (configuration not stated), for which the inhibition is -0.73% (inactive).

On to `O=C(CCc1c[nH]c2ccccc12)NCc1cccc(Cl)c1`, for which the inhibition is 15.9% (inactive).

Regarding `Cc1cc(=O)oc2cc(OCC(=O)Nc3c(C)n(C)n(-c4ccccc4)c3=O)c(Cl)cc12`, the inhibition was -7.09% (inactive).

In the case of `Cc1cc(=O)oc2cc(OCC(=O)N(C)C3CCS(=O)(=O)C3)c(Cl)cc12` (configuration not stated), the inhibition is -3.85% (inactive).

Take `CN(C)/C=C1/C(=O)NC(=O)N(CCNc2ncc(C(F)(F)F)cc2Cl)C1=O`: the inhibition is -1.37% (inactive).

The record behind these values is PubChem BioAssay AID504329 (Southern Research Specialized Biocontainment Screening …, 2011).
